Measurements as given in PubChem BioAssay (NCI).
Where “and” joins values, the source holds several entries; their conditions need not be identical. Equal values may be shown once. The panel holds about 83,000 compounds, 20% with a hit somewhere; the sample as a whole holds those more often.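 Assay: single dose, 48 h. Readout: percent growth (0 = no net growth; negative = cell death). Active: <10.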 Unmarked numbers belong to inactive results. Calls of active or inactive are those of the source.

test system: LOX IMVI melanoma; test: NCI-60 one-dose screen, 48 h (100 = growth as untreated, 0 = no growth, -100 = all killed); settings: 10 µM unless noted
Description: Growth inhibition of the LOX IMVI human tumor cell line is measured as a screen for anti-cancer activity. Cells are grown in 96 well plates and exposed to the test compound for 48 hours. Compounds are tested at a single concentration, which is 10^-5 M for most compounds. The reported endpoint is percent growth (GI% or GIPRCNT), where numbers from 0 - 100% represent growth inhibition, and numbers from -100% - 0 represent cell death. For example, a value of 40 represents 60% growth inhibition. A value of 0 means no net growth occurred over the course of the experiment. A value of -40 indicates 40% of cells at the beginning of the experiment died by the end of the experiment. A value of -100 means all cells are dead at the end of the experiment.
NCI-60 Human Tumor Cell Lines Screen was performed using the standard one-dose NCI protocol, which is described in more detail at https://dtp.cancer.gov/discovery_development/nci-60/default.htm.
Compounds with GIPRCNT values below 10 were considered active. Activity score was based on GIPRCNT using the following formula: […]
Score is 0 for GIPRCNT values of 100 or above, 50 for GIPRCNT values of 0, and 100 for GIPRCNT values of -100.

Question: How did the growth turn out when O=C(NNC(=S)NC(=O)c1ccccc1)c1ccc(OCc2nc3ccc(Cl)cc3[nH]2)cc1 was run?
Answer: The growth was -92.2% (active).

Question: For COc1ccc2ccccc2c1/C=C1\SC(=Nc2ccc(O)cc2)NC1=O, which growth is on record?
Answer: The growth was -3.89% (active).

Question: For COc1ccccc1/C=C/c1cccc(NC(=S)NCCCCN(C)C)c1, which growth is on record?
Answer: The growth was -98.4% (active).

Question: With CCCSc1nnc(-c2c(C)nc3sccn23)o1 as the compound, how does the growth read?
Answer: Its growth is 88.9%.

Question: For CC[C@]12C=CCN3CC[C@]4(C(=C(C(=O)OC)C1)Nc1cc(OC)c([C@@H]5[C@H]6O[C@H]6[C@@]6(CC)CC(C(=O)OC)=C7Nc8cc(OC)ccc8[C@@]78CCN5[C@@H]68)cc14)[C@@H]32, which growth is on record?
Answer: The growth was 15.5%.

Question: How did the growth turn out when COc1ccc2oc(=O)c(-c3csc(N/N=C(\C)c4cc(OC)c(OC)c(OC)c4)n3)cc2c1 was run?
Answer: Its growth is 86.6%.

Question: For Clc1ccc(Nc2nnc(-c3c[nH]c4ccccc34)o2)cc1, which growth is on record?
Answer: Its growth is 58.1%.

Question: How did the growth turn out when CN1CCN(CCS(=O)(=O)Nc2cc(-c3ccc4ncnc(Nc5ccc(F)c(Cl)c5)c4c3)cnc2Cl)CC1 was run?
Answer: Its growth is -57.5% (active).

Question: Cc1ccc2nc(SCc3ccccc3F)n(-c3ccccc3)c(=O)c2c1 was tested. Which growth did it give?
Answer: Its growth is 84.9%.

Question: COc1ccc2[nH]c(O)c(N=Nc3nc(-c4ccc(Cl)cc4)cs3)c2c1 was tested. Which growth did it give?
Answer: The growth was -54.9% (active).

Question: With COc1c(F)ccc(C(=O)Nc2ccc3nc(NC(=O)C4CCCN(S(=O)(=O)c5ccc(C(C)(C)C)cc5)C4)sc3c2)c1F (stereo not given) as the compound, how does the growth read?
Answer: The growth was 43.9%.

Question: Which growth does the source give for O=C(CSc1nnc(-c2ccc(-c3nc4ccc(Cl)cc4[nH]3)cc2)o1)Nc1ccc(Br)cc1 here?
Answer: The growth was -100% (active).

Question: Which growth does the source give for O=C(c1cc2cc(OCCCN3CCC3)ccc2[nH]1)N1C[C@@H](CCl)c2c1cc(OCc1ccccc1)c1ccccc21 here?
Answer: The growth was -94.2% (active).

Question: Which growth does the source give for Cc1cccc(/C=C/c2ccc(NC(=S)NCCCCN(C)C)cc2)c1 here?
Answer: The growth was -99.1% (active).

Question: With COc1ccc2[nH]cc(-c3cc4nc(-c5cn(C)c6ncccc56)cc(N)n4n3)c2c1 as the compound, how does the growth read?
Answer: Its growth is -85.3% (active).

Question: For Cc1ccc(C(=O)Nc2cc(-n3ccnc3)cc(C(F)(F)F)c2)cc1-n1cc(-c2cnc3cccnn23)nn1, which growth is on record?
Answer: The growth was 39.4%.

Question: For FC(F)(F)CN1CCN(CCn2c(C(F)(F)F)cc3c(Cl)ncnc32)CC1, which growth is on record?
Answer: The growth was -96.7% (active).

Question: For Cn1cc(-c2cc(N)n3nc(-c4c[nH]c5ccc(F)cc45)cc3n2)c2cc(Br)cnc21, which growth is on record?
Answer: The growth was -56.8% (active).

Question: For O=C(c1ccc(O)cc1)C1[C@H](c2ccc(Cl)cc2)[C@@H](c2ccccc2)NC12C(=O)Nc1ccccc12 (stereo not given in full), which growth is on record?
Answer: Its growth is -100% (active).

Question: For NC(=O)c1ccc(-c2ccc3ncnc(N4CCc5cc(F)c(Cl)cc54)c3c2)cn1, which growth is on record?
Answer: The growth was 57%.

Question: Which growth does the source give for O=C(c1ccc(Cl)cc1)C1[C@H](c2ccccc2Cl)[C@@H](c2ccccc2)NC12C(=O)Nc1ccc(Br)cc12 (stereo not given in full) here?
Answer: Its growth is -100% (active).

Question: How did the growth turn out when O=C(Nc1ccc(F)cc1)Nc1nc2ccc([N+](=O)[O-])cc2s1 was run?
Answer: The growth was 12.5%.

Question: COc1ccc2c(c1)C(Sc1ccc(Br)cc1)c1c(nc(N)c(C#N)c1N)O2 (stereo not given) was tested. Which growth did it give?
Answer: The growth was 16.7%.

Question: With O=C1Nc2ccc(F)cc2/C1=C/C(=O)c1cc2ccccc2oc1=O as the compound, how does the growth read?
Answer: Its growth is 80.4%.

Question: With COc1ccc(-c2nc3ccc(-c4nnc(SCc5ccccc5)o4)cc3[nH]2)cc1 as the compound, how does the growth read?
Answer: The growth was -96.6% (active).

Question: How did the growth turn out when CC1=C(C(=O)Nc2ccccc2)C(c2cccc3ccccc23)n2c(nc3ccccc32)N1 (stereo not given) was run?
Answer: The growth was 53.5%.

Question: CC(C)(C)OC(=O)N1C/C(=C\c2ccc(F)cc2)C(=O)/C(=C/c2ccc(F)cc2)C1 was tested. Which growth did it give?
Answer: Its growth is -100% (active).

Question: Which growth does the source give for COc1ccc(NC(=O)Nc2nc3ccc([N+](=O)[O-])cc3s2)cc1 here?
Answer: The growth was 33.8%.

Question: For COc1ccc(NC(=O)Cn2c(/C=C/c3ccc([N+](=O)[O-])cc3)nc3ccccc3c2=O)cc1, which growth is on record?
Answer: Its growth is 61.5%.

Question: With O=C1CCC(N2C(=O)c3cccc(NCCOCCOCCOCCC(=O)NCCCC(=O)NC(c4ccc5c(c4)OCO5)c4cc(Cl)c5cccnc5c4O)c3C2=O)C(=O)C1 (stereo not given) as the compound, how does the growth read?
Answer: The growth was -37.6% (active).

Question: For O=C1/C(=C/C=C/c2ccco2)SC(=S)N1CC(=S)C1C=CS(=O)(=O)C1 (stereo not given), which growth is on record?
Answer: The growth was 66.7%.

Question: Which growth does the source give for COc1ccc(Nc2nnc(-c3c[nH]c4ccccc34)o2)cc1 here?
Answer: Its growth is 71.6%.

Question: Which growth does the source give for COc1ccc(C(=O)/C=C/c2ccc3c(c2)OCCO3)cc1S(N)(=O)=O here?
Answer: The growth was 23.7%.

Question: CCc1ccccc1NC(=O)N/C(N)=N/c1nc2ccccc2s1 was tested. Which growth did it give?
Answer: Its growth is -53.7% (active).

Question: With Cc1ccc(C(=O)Nc2cc(-n3ccnc3C)cc(C(F)(F)F)c2)cc1C#Cc1cnc2cccnn12 as the compound, how does the growth read?
Answer: The growth was -80.2% (active).

Question: Cn1ncc2c(N)nc(Oc3ccccc3-c3ccccc3)nc21 was tested. Which growth did it give?
Answer: The growth was 34.7%.

Question: Cn1cc(-c2cc(N)n3nc(-c4c[nH]c5ccccc45)cc3n2)c2cc(Cl)ccc21 was tested. Which growth did it give?
Answer: Its growth is -82.5% (active).

Question: How did the growth turn out when O=C(CSc1nc2ccccc2c(=O)[nH]1)NNC(=O)c1ccccc1Cl was run?
Answer: The growth was 102%.

Question: How did the growth turn out when CS(=O)(=O)Nc1cc(-c2ccc3ncnc(Nc4ccc(OCc5cccnc5)c(Cl)c4)c3c2)cnc1Cl was run?
Answer: Its growth is -64.2% (active).

Question: O=C1C=CC(=CC=C2N(Cc3ccc4ccccc4c3)c3ccccc3N2Cc2ccc3ccccc3c2)C=C1 was tested. Which growth did it give?
Answer: Its growth is 14.8% and 19.6%.
